SMILES strings stand for the structures. In all, about 39,000 compounds went through this assay and about 3,300 (8.5%) were called active. This is one part of a sample in which actives are shown more often than they occur.

The assay relates to HepG2. Put plainly: cytotoxicity call (relative viability < 0.9). As to conditions: 10 µM.
Turning to `CC(=O)c1cc2c(cc1O)OC(C)(C)C=C2`, the cytotoxicity call is “inactive”.
The result for `C[C@@H]1CN([C@H](C)CO)C(=O)c2cc(C#CC3(O)CCCC3)cnc2O[C@H]1CN(C)C(=O)Cc1ccccc1` reads “inactive”.
In the case of `Cc1cc(O)cc(C)c1Cl` [listing 1 of 2 here], the cytotoxicity call is “inactive”.
For `COc1ccccc1C#Cc1cnc2c(c1)C(=O)N([C@@H](C)CO)C[C@@H](C)[C@H](CN(C)C(=O)CC1CC1)O2`, the cytotoxicity call was “inactive”.
As for `C[C@H]1CN([C@@H](C)CO)S(=O)(=O)c2ccc(-c3cncnc3)cc2O[C@H]1CN(C)C(=O)NC1CCCC1`, the cytotoxicity call was “inactive”.
The result for `C[C@H]1CN([C@@H](C)CO)C(=O)c2cc(NS(C)(=O)=O)ccc2O[C@H]1CN(C)Cc1ccc(C(=O)Nc2ccccc2N)cc1` reads “inactive”; that for `C[C@@H]1CN([C@@H](C)CO)C(=O)c2cc(NC(=O)Nc3ccc(C(F)(F)F)cc3)ccc2O[C@@H](C)CCCCO[C@H]1CN(C)Cc1ccc2c(c1)OCO2`, “active”; that for `C[C@@H]1CCCCO[C@H](CN(C)Cc2ccc(C(=O)O)cc2)[C@@H](C)CN([C@H](C)CO)C(=O)c2cc(NC(=O)C3CCCCC3)ccc2O1`, “inactive”.
The result for `COc1ccccc1[C@@H](NC(=O)C1CCN(CCn2cnc3c2c(=O)n(C)c(=O)n3C)CC1)c1ccccn1` reads “inactive”; that for `CN(C)CCCNC(=O)C[C@H]1CC[C@H]2[C@@H](COC[C@H](O)CN2S(=O)(=O)c2ccc(F)cc2)O1`, “inactive”; that for `C[C@H]1CN([C@@H](C)CO)C(=O)c2ccccc2-c2ccccc2CO[C@@H]1CN(C)C(=O)Nc1ccc(-c2ccccc2)cc1`, “inactive”.
The result for `CC(C)NC(=O)Nc1ccc2c(c1)C(=O)N([C@H](C)CO)C[C@@H](C)[C@@H](CN(C)S(=O)(=O)c1cn(C)cn1)OCCCC[C@H](C)O2` reads “inactive”; that for `C[C@H]1CCCCO[C@H](CN(C)Cc2ccc3c(c2)OCO3)[C@@H](C)CN([C@@H](C)CO)C(=O)c2cc(NS(=O)(=O)c3ccccc3)ccc2O1`, “inactive”.
For the compound `C[C@H]1CN([C@@H](C)CO)C(=O)Cc2cc(NC(=O)Cc3cn(C)c4ccccc34)ccc2O[C@@H]1CN(C)Cc1ccc(-c2ccccc2)cc1`, the cytotoxicity call is “inactive”.
As for `CS(=O)(=O)CCNCc1nc(-c2ccc3ncnc(Nc4ccc(OCc5cccc(F)c5)c(Cl)c4)c3c2)cs1`, the cytotoxicity call was “inactive”.
The result for `C[C@H](CO)N1C[C@H](C)[C@H](CN(C)Cc2ccccc2)OCCCC[C@H](C)Oc2ccc(NS(=O)(=O)c3ccccc3)cc2C1=O` reads “inactive”; that for `CCN1CCC(N(C)S(=O)(=O)c2cn(C)c(=O)n(C)c2=O)CC1`, “inactive”.
The result for `COc1ccc(CN(C)C[C@@H]2OCCCC[C@@H](C)Oc3ccc(NC(=O)CCCCCC(=O)Nc4ccccc4N)cc3C(=O)N([C@H](C)CO)C[C@@H]2C)cc1` reads “inactive”; that for `COc1cc2c(cc1-c1coc3c4c(ccc3c1=O)OC(C)(C)CC4)OCO2`, “inactive”; that for `O=C(C[C@@H]1C[C@H]2c3cc(NC(=O)NC4CCCC4)ccc3O[C@H]2[C@@H](CO)O1)NCc1ccc(Oc2ccccc2)cc1`, “inactive”.
The result for `COC(=O)C1=C(C)NC(C)=C(C(=O)OCCN2CCN(C(c3ccccc3)c3ccccc3)CC2)C1c1cccc([N+](=O)[O-])c1` (configuration not stated) reads “active”; that for `C[C@@H]1CN([C@H](C)CO)C(=O)Cc2cc(NC(=O)Nc3ccc4c(c3)OCO4)ccc2O[C@@H]1CN(C)Cc1ccc(C(=O)Nc2ccccc2N)cc1`, “active”.
With `C[C@@H]1CN([C@@H](C)CO)C(=O)Cc2cc(NC(=O)Nc3cccc4ccccc34)ccc2O[C@@H]1CN(C)C(=O)Nc1cccc2ccccc12`, the cytotoxicity call is “inactive”.
As to `CO[C@H]1CN(C)C(=O)c2cc(NC(=O)NC3CCCCC3)ccc2OC[C@@H](C)N(CCc2ccccc2)C[C@H]1C`, the cytotoxicity call is “inactive”.
The same measure for `COc1ccc(CNC(=O)C[C@@H]2C[C@@H]3c4cc(NC(=O)NC5CCCC5)ccc4O[C@@H]3[C@@H](CO)O2)cc1`: “inactive”.
The same measure for `Cc1ccc(S(=O)(=O)Nc2ccc3c(c2)C(=O)N([C@@H](C)CO)C[C@@H](C)[C@@H](CN(C)C(=O)Nc2ccc(F)cc2)OCCCC[C@@H](C)O3)cc1`: “inactive”; for `CS(=O)(=O)c1ccc(C(O)C(CO)NC(=O)C(Cl)Cl)cc1` (configuration not stated): “inactive”; for `C[C@@H]1CN([C@H](C)CO)C(=O)Cc2cc(NC(=O)C3CC3)ccc2O[C@H]1CN(C)C(=O)Nc1ccccc1`: “inactive”.
As to `Cc1ccc(S(=O)(=O)Nc2ccc3c(c2)C(=O)N([C@H](C)CO)C[C@@H](C)[C@H](CN(C)C(=O)Nc2ccc(F)cc2)OCCCC[C@@H](C)O3)cc1`, the cytotoxicity call was “active”.
The result for `COc1cccc(S(=O)(=O)Nc2ccc3c(c2)[C@@H]2C[C@@H](CC(=O)NCc4ccccc4F)O[C@H](CO)[C@@H]2O3)c1` reads “inactive”; that for `CCS(=O)(=O)NCC[C@H]1CC[C@H](NC(=O)C2CCOCC2)[C@@H](CO)O1`, “inactive”; that for `C[C@@H]1CCCCO[C@@H](CN(C)S(=O)(=O)c2ccc(Cl)cc2)[C@H](C)CN([C@H](C)CO)C(=O)c2cc(NS(=O)(=O)c3ccc(Cl)cc3)ccc2O1`, “active”.
The result for `C[C@H](CO)N1C[C@H](C)[C@H](CN(C)S(=O)(=O)c2cccs2)Oc2ccc(NC(=O)c3ccncc3)cc2C1=O` reads “inactive”; that for `C[C@H]1CN([C@@H](C)CO)C(=O)c2cccc(NS(C)(=O)=O)c2O[C@H]1CN(C)C(=O)NC1CCCCC1`, “inactive”; that for `COCC(=O)Nc1ccc2c(c1)C(=O)N(C)C[C@H](OC)[C@@H](C)CN(C(=O)Cc1ccccn1)[C@@H](C)CO2`, “inactive”.
The result for `CN(C)CCCNC(=O)C[C@@H]1CC[C@@H]2[C@H](COC[C@H](O)CN2S(=O)(=O)c2ccc(Cl)cc2)O1` reads “inactive”; that for `O=C(Nc1cc(Cl)ccc1Cl)c1cc(Cl)ccc1NS(=O)(=O)c1ccc(Cl)c([N+](=O)[O-])c1`, “active”; that for `C[C@@H]1CN([C@@H](C)CO)C(=O)c2cc(NC(=O)Cc3cn(C)c4ccccc34)ccc2O[C@@H]1CN(C)C(=O)Nc1ccc(C(F)(F)F)cc1`, “inactive”.
In the case of `COc1cccc(S(=O)(=O)N2[C@@H]3CC[C@@H](C3)[C@H]2c2nc3cccc(OCc4ccc(F)cc4)c3[nH]2)c1`, the cytotoxicity call was “active”.
The result for `C[C@H]1CN([C@@H](C)CO)C(=O)c2cc(C#CC3(O)CCCC3)cnc2O[C@H]1CN(C)C(=O)Cc1ccccc1` reads “inactive”; that for `Cc1csc(-c2nnc(Nc3ccc(Oc4ncccc4-c4ccnc(N)n4)cc3)c3ccccc23)c1`, “active”; that for `COc1cc2nccc(Oc3ccc(NC(=O)C4(C(=O)Nc5ccc(F)cc5)CC4)cc3)c2cc1OC`, “inactive”.
With `C[C@H](CO)N1C[C@H](C)[C@H](CN(C)Cc2ccc(-c3ccccc3)cc2)Oc2ccc(NC(=O)NC3CCCCC3)cc2C1=O`, the cytotoxicity call is “inactive”.
Turning to `Cc1cc(O)cc(C)c1Cl` [listing 2 of 2 here], the cytotoxicity call is “active”.
The same measure for `C[C@@H]1CN([C@@H](C)CO)C(=O)c2cc(NS(=O)(=O)c3cn(C)cn3)ccc2O[C@@H]1CN(C)S(=O)(=O)c1ccc(Cl)cc1`: “inactive”; for `Cc1noc(C)c1S(=O)(=O)Nc1ccc2c(c1)C(=O)N([C@@H](C)CO)C[C@H](C)[C@@H](CN(C)Cc1ccc(Cl)c(Cl)c1)OCCCC[C@H](C)O2`: “inactive”; for `O=C(Nc1ncc(SCCN2CCCC2)s1)[C@]1(c2ccc(S(=O)(=O)C3CC3)cc2)C[C@H]1C1CCCCC1`: “active”.
The result for `C[C@@H]1CN([C@H](C)CO)C(=O)c2cc(NC(=O)Nc3ccccc3)ccc2O[C@@H]1CN(C)Cc1ccc(Oc2ccccc2)cc1` reads “active”; that for `C[C@@H]1CCCCO[C@@H](CN(C)Cc2ccc3c(c2)OCO3)[C@H](C)CN([C@@H](C)CO)C(=O)c2cc(NC(=O)Nc3cccc4ccccc34)ccc2O1`, “inactive”.
The result for `Cc1ccc(S(=O)(=O)Nc2ccc3c(c2)C(=O)N([C@@H](C)CO)C[C@H](C)[C@@H](CN(C)Cc2ccc(C(F)(F)F)cc2)OCCCC[C@H](C)O3)cc1` reads “active”; that for `CCCNC(=O)C[C@H]1CC[C@@H]2[C@@H](COc3ccc(NC(=O)c4ccc5c(c4)OCO5)cc3C(=O)N2C)O1`, “active”; that for `C[C@@H]1CN([C@H](C)CO)C(=O)c2cc(NC(=O)Nc3cccc4ccccc34)ccc2O[C@@H]1CN(C)S(=O)(=O)c1ccc(F)cc1`, “inactive”.
With `Cc1noc(C)c1NC(=O)Nc1ccc2c(c1)C(=O)N([C@@H](C)CO)C[C@H](C)[C@@H](CN(C)Cc1ccc(C(F)(F)F)cc1)OCCCC[C@H](C)O2`, the cytotoxicity call was “inactive”.
The result for `Cc1noc(C)c1S(=O)(=O)Nc1cccc2c1O[C@H](CN(C)C(=O)Nc1ccc3c(c1)OCO3)[C@H](C)CN([C@H](C)CO)C2=O` reads “inactive”; that for `C[C@H]1CN([C@@H](C)CO)C(=O)c2cccc(NC(=O)CCCCCC(=O)Nc3ccccc3N)c2O[C@@H]1CN(C)Cc1ccc(-c2ccccc2)cc1`, “inactive”; that for `Cn1nnnc1SCC(=O)NC(C)(C)C`, “inactive”.
The result for `COc1ccc2c3c([nH]c2c1)[C@H](CO)N(C[C@]13CN(C1)S(=O)(=O)c1ccccc1)C(=O)c1cnccn1` reads “inactive”.
The same measure for `COc1ccc(C#Cc2cccc(-c3nc(C(=O)N[C@@H]4CCN(Cc5ccccc5)C4)cc4c3[C@@H](CCO)N(S(=O)C(C)(C)C)C4)c2)cc1OC` (some centres not stated): “inactive”; for `Nc1cc(=O)nc(C(F)(F)F)[nH]1`: “inactive”; for `CO[C@H](CN(C)S(=O)(=O)c1cn(C)cn1)[C@H](C)CN(C(=O)Nc1ccc(C(F)(F)F)cc1)[C@@H](C)CO`: “inactive”.
Turning to `C[C@@H]1CN([C@@H](C)CO)C(=O)c2cc(Br)cnc2O[C@H]1CN(C)C(=O)CCN1CCCCC1`, the cytotoxicity call was “inactive”.
For the compound `C[C@H](CO)N1C[C@H](C)[C@H](CN(C)Cc2ccc(Cl)c(Cl)c2)Oc2c(NC(=O)Nc3cccc4ccccc34)cccc2C1=O`, the cytotoxicity call was “inactive”.
The result for `COc1ccc(NC(=O)Nc2ccc3c(c2)C(=O)N([C@@H](C)CO)C[C@@H](C)[C@@H](CN(C)C(=O)Cc2ccccc2)OCCCC[C@H](C)O3)cc1` reads “inactive”.
The result for `O=C(Nc1ccc(C(F)(F)F)cc1)Nc1cccc(Cl)c1` reads “active”; that for `COc1ccc(S(=O)(=O)N(C)C[C@H]2OCc3cn(nn3)CCCC(=O)N([C@H](C)CO)C[C@@H]2C)cc1`, “inactive”; that for `COCCOC(=O)C1=C(C)NC(C)=C(C(=O)OC(C)C)C1c1cccc([N+](=O)[O-])c1` (configuration not stated), “inactive”.
Turning to `Cc1cccc(S(=O)(=O)N2C[C@H](O)COC[C@H]3O[C@H](CC(=O)NCCCN4CCOCC4)CC[C@@H]32)c1`, the cytotoxicity call is “inactive”.
The result for `COc1cccc(S(=O)(=O)Nc2ccc3c(c2)[C@@H]2C[C@H](CC(=O)NCCc4ccccc4)O[C@@H](CO)[C@@H]2O3)c1` reads “inactive”; that for `C[C@@H]1CCCCO[C@H](CN(C)Cc2ccncc2)[C@H](C)CN([C@H](C)CO)C(=O)c2cc(NC(=O)c3ccccc3)ccc2O1`, “inactive”; that for `CC(C)(C)CC(C)(C)c1cc(Cc2cc(C(C)(C)CC(C)(C)C)cc(-n3nc4ccccc4n3)c2O)c(O)c(-n2nc3ccccc3n2)c1` [listing 1 of 2 here], “inactive”.
The same measure for `COc1ccc([C@H]([C@@H](O)Cc2ccccc2)N(C[C@H](/C=C/c2ccccc2)CC(=O)N(C)C)[C@@H](Cc2ccccc2)C(OC)OC)cc1`: “active”.
The same measure for `CC(C)(C)CC(C)(C)c1cc(Cc2cc(C(C)(C)CC(C)(C)C)cc(-n3nc4ccccc4n3)c2O)c(O)c(-n2nc3ccccc3n2)c1` [listing 2 of 2 here]: “inactive”; for `C[C@]1(CC(=O)O)C(=O)N=C2C=CC=CN21`: “inactive”.
As to `C[C@H]1CN([C@@H](C)CO)C(=O)c2cc(NS(=O)(=O)c3ccccc3)ccc2O[C@@H]1CN(C)S(C)(=O)=O`, the cytotoxicity call is “active”.
The result for `COC(=O)C1=CO[C@@H](O[C@@H]2O[C@H](CO)[C@@H](O)[C@H](O)[C@H]2O)[C@@H]2[C@@](C)(O)[C@@H](OC(=O)/C=C/c3ccc(O)cc3)C[C@]12O` reads “inactive”; that for `C[C@@H]1CCCCO[C@H](CN(C)Cc2ccc(C(F)(F)F)cc2)[C@@H](C)CN([C@@H](C)CO)C(=O)c2cc(NC(=O)Nc3ccc(F)cc3)ccc2O1`, “active”.
The same measure for `C[C@@H]1CN([C@H](C)CO)C(=O)c2c(c3ccccc3n2C)-c2ccccc2CO[C@H]1CN(C)Cc1ccccc1C(F)(F)F`: “active”.

The values above are taken from the antibiotic and cytotoxicity screens of Wong et al. (2023).
